Measurements from ChEMBL document CHEMBL1201862, “PubChem BioAssay data set” (2004).
In all, about 400,000 compounds went through this assay and about 2,100 (0.53%) were called active. About 14% were inconclusive and are not listed. No rule for the calls is given here. The list comes from a sample in which actives are over-represented; it also holds similar structures and randomly drawn compounds.

What follows are compounds tested against Ataxin-2 (Homo sapiens) (UniProt Q99700) (assay: qHTS for Inhibitors of ATXN expression.).
Chain of Ataxin-2 (Homo sapiens) (Q99700 whole entry): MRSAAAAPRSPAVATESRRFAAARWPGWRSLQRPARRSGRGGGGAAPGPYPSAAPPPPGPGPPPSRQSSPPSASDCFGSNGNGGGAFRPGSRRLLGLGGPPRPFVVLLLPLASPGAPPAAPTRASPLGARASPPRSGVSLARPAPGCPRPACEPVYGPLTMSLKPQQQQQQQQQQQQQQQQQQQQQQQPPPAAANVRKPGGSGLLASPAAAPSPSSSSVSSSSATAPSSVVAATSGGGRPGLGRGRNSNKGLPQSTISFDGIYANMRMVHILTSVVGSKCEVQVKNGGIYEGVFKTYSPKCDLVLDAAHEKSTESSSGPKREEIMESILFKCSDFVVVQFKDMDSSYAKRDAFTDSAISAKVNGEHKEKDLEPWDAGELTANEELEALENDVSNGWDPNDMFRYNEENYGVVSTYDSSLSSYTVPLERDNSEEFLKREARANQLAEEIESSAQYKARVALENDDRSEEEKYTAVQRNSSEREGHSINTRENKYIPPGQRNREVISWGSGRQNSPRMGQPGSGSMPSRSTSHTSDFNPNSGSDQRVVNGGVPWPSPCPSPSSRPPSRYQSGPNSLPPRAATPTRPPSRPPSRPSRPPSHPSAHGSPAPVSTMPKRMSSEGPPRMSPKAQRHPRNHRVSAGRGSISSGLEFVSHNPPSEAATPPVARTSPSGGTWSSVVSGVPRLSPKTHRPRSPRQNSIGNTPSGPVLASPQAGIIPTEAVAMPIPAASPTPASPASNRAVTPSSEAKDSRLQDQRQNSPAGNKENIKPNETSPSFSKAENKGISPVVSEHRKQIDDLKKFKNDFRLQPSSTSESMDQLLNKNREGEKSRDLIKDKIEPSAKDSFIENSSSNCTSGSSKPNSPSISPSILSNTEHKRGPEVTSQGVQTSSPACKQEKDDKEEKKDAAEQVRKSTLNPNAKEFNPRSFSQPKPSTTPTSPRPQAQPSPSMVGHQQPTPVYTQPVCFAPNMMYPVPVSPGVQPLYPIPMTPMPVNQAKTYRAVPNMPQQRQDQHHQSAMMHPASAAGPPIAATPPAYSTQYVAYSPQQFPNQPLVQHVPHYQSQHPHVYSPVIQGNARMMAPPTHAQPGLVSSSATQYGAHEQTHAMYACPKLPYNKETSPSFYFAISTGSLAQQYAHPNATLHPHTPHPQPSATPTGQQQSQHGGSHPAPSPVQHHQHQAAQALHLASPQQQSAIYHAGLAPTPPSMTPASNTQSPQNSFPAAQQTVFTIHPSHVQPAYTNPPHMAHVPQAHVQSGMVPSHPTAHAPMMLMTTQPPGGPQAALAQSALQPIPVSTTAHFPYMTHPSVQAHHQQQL
Assay type: functional
In the case of `CCOC(=O)c1cc2c(=O)n3ccccc3nc2n(CCCOC)/c1=N\C(=O)C(C)(C)C`, the Potency is reported as “inactive”. For `CC[C@@H]1C(c2cccc(Cl)c2)=NN(c2ccc(Br)cc2)[C@H]1C(=O)N1CCOC1=O`, the Potency was “inactive”. For `COc1ccc(NC(=O)Cn2nc(C(=O)O)c3ccccc3c2=O)cc1Cl`, the Potency was “inactive”. With `CC(Sc1ccccc1)C(=O)NN=C1CCCCCCC1` (centres undefined) the Potency was “inactive”. For `Cc1cc(Br)ccc1SCC(=O)OCC(O)=C(C#N)c1nc2ccccc2[nH]1`, the Potency was 39.8 µM (active). In the case of `COc1ccc(Cl)cc1NC(=O)CN(c1cc(C)cc(C)c1)S(=O)(=O)c1c(C)n[nH]c1C`, the Potency is reported as 35.5 µM (active). With `CCN(CC)CCOC(=O)c1ccc(NC(=O)CCCN2C(=O)/C(=C\c3cccs3)SC2=S)cc1` the Potency was 31.6 µM (active). `Nc1ccc2c(c1)Oc1ccccc1C=C2` was tested, and the Potency was “inactive”. With `COc1ccccc1NS(=O)(=O)c1ccc(C)c(NC(=O)c2c(C)noc2C)c1` the Potency was “inactive”. In the case of `Cc1cc(/C=C2\C(=N)N3N=C(c4ccco4)SC3=NC2=O)c(C)n1Cc1ccccc1`, the Potency is reported as “inactive”. In the case of `Cc1ccc(-c2[nH]ncc2/C=N/n2c(COc3ccccc3C)nc3ccccc3c2=O)cc1`, the Potency is reported as 15.8 µM (active). `COc1ccc(C(=O)NCC(=O)OCC(=O)NCc2ccco2)cc1` was tested, and the Potency was “inactive”. `CCN(CC)c1ccc2cc(C=O)c(=O)oc2c1` was tested, and the Potency was “inactive”. `CCOC(=O)CN1N=C(c2ccc(Cl)cc2)CCC1=O` was tested, and the Potency was “inactive”. In the case of `Cc1cc(NCCCN(C)C)n2c(nc3ccccc32)c1C#N`, the Potency is reported as “inactive”. For `COc1cccc(-n2cnnc2S)c1`, the Potency was “inactive”. `O=c1c2ccccc2[nH]c2ccc(F)cc12` was tested, and the Potency was “inactive”. With `Cc1ccc(S(=O)(=O)N2CCCCC2)cc1C(=O)N(C)CC(=O)Nc1ccc(Cl)c(C(F)(F)F)c1` the Potency was 35.5 µM (active). In the case of `COc1ccc(CCNC(=O)CCS(=O)(=O)c2ccc3nc(C)sc3c2)cc1OC`, the Potency is reported as “inactive”. In the case of `O=C1C(=O)c2ccccc2C(O)=C1CCCCl`, the Potency is reported as 25.1 µM (active). With `COc1ccc(CCNC(=O)c2c(C)nn(-c3ccc(F)cc3)c2-n2cccc2)c(OC)c1OC` the Potency was 35.5 µM (active). `Cc1cccc(C)c1NC(=O)NC1(C(=O)N2CCCCC2)CCCCC1` was tested, and the Potency was “inactive”. `O=c1c(O)c(-c2cccs2)oc2ccccc12` was tested, and the Potency was “inactive”. With `COc1ccc2cc3cc(C(=O)Nc4ccccc4N4CCN(C)CC4)oc3nc2c1` the Potency was 39.8 µM (active). For `COc1cc(Br)c(/C=C/c2ccc3cccc(O)c3n2)cc1OC`, the Potency was 25.1 µM (active). In the case of `CCCCn1cc[n+](-c2nc3ccccc3nc2[N-]S(=O)(=O)c2ccc(Cl)cc2)c1`, the Potency is reported as “inactive”. `CC(/C=N\NC(=O)Cn1cncn1)=C/c1ccc(C(C)C)cc1` was tested, and the Potency was “inactive”. For `COc1ccc(-c2ccc3c(N)c(C(=O)NC(C)C)sc3n2)cc1OC`, the Potency was “inactive”. In the case of `CCN(CCCNC(=O)c1cc2cc3ccc(OC)cc3nc2s1)c1cccc(C)c1`, the Potency is reported as 39.8 µM (active). `NNc1ncnc2sc3c(c12)CCC3` was tested, and the Potency was “inactive”. For `Cc1c(C)c2ccc(O[C@@H]3O[C@H](CO)[C@@H](O)[C@H](O)[C@H]3O)c(C)c2oc1=O`, the Potency was “inactive”. `Cc1c(CC(=O)NCc2ccccc2Cl)c(=O)oc2cc(O)ccc12` was tested, and the Potency was “inactive”. In the case of `Cc1ccc(S(=O)(=O)Nc2ccccc2/C=N/c2nc3ccccc3n2C(C)C)cc1`, the Potency is reported as “inactive”. `ClCc1nc2ccccc2n1Cc1ccccc1` was tested, and the Potency was “inactive”. `Cc1cccc(C2=NN(c3ccccc3)[C@H](CO)[C@H]2c2ccc(Cl)cc2)c1` was tested, and the Potency was “inactive”. For `Cc1cc(N2CCN(C)CC2)nc2ccc(NC(=O)CCC3CCCC3)cc12`, the Potency was “inactive”. `O=C1CCC([N+](=O)[O-])C(c2ccc3c(c2)OCO3)N1` (centres undefined) was tested, and the Potency was “inactive”. For `Cc1c(CCC(=O)O)c(=O)oc2c(C)c3occ(-c4ccc(Br)cc4)c3cc12`, the Potency was “inactive”. For `CC(Oc1ccccc1Cl)C(=O)N(Cc1cccs1)C1CCS(=O)(=O)C1` (centres undefined), the Potency was “inactive”. For `CC(C)(C)c1ccc(OCC(=O)NNC(=O)Nc2ccccc2)cc1`, the Potency was “inactive”. In the case of `COc1ccc(N2C3=C(C(=O)CC(C)(C)C3)C(c3ccccc3OC)C3=C2CC(C)(C)CC3=O)cc1`, the Potency is reported as “inactive”. In the case of `O=C(Nc1ccc2nc3n(c(=O)c2c1)CCCCC3)c1c(F)ccc([N+](=O)[O-])c1F`, the Potency is reported as 8.91 µM (active). With `COc1ccc(C2C=C(c3ccc(F)cc3)Nc3nc(-c4ccc(Cl)cc4)nn32)cc1` (centres undefined) the Potency was “inactive”. `O=c1c2ccccc2nc(-c2ccccc2)n1O` was tested, and the Potency was “inactive”. With `Cc1ccc(-n2nc(C)c(NC(=O)CCl)c2C)cc1` the Potency was 39.8 µM (active). `O=C1OCCN1C(=O)[C@H]1[C@H](c2ccccc2)C(c2ccc(F)cc2)=NN1c1ccc(Br)cc1` was tested, and the Potency was “inactive”. For `CCc1nnc(N/C=C2/C(=O)N(c3ccc(Cl)cn3)C(=O)c3ccccc32)s1`, the Potency was “inactive”. With `CCCCc1cc(=O)oc2c(CN(C)C)c(O)ccc12` the Potency was “inactive”. For `Cc1ccc(-n2c(=O)c(C#N)cc3c(=O)n4ccccc4nc32)cc1`, the Potency was “inactive”. `COc1cccc(-c2sc3ccccc3c2-c2ccc(OCCN(C)C)cc2)c1` was tested, and the Potency was 28.2 µM (active). `CC(C)(C)SCCNS(=O)(=O)c1ccc(C#N)cc1` was tested, and the Potency was “inactive”. For `COC(=O)[C@]12CCCCC=C1N(Cc1ccc(Cl)cc1Cl)C(=O)[C@H](CC(=O)N1CCN(C(=O)C3CC3)CC1)C2`, the Potency was 35.5 µM (active). `O=C(O)c1cccc(-n2cccc2/C=C2/NC(=O)N(c3ccc(Cl)cc3)C2=O)c1` was tested, and the Potency was “inactive”. For `CN(C)c1ncc(C2=C(Cl)C(=O)C(N3CCCC3)=C(Cl)C2=O)s1`, the Potency was 25.1 µM (active). In the case of `Nc1ccc(Br)c2cccnc12`, the Potency is reported as “inactive”. `O=c1[nH]c(=O)n(-c2cc(Br)c(O)c(Br)c2)cc1Br` was tested, and the Potency was “inactive”. `Cc1cc(C)c2nc(NCCCNC(S)=NCCCN(C)C)c(C#N)cc2c1` was tested, and the Potency was “inactive”. For `NC(=O)c1nsc(C(=O)N(c2cccc(F)c2)C(C(=O)NCc2ccccc2)c2ccc(O)cc2)c1N` (centres undefined), the Potency was “inactive”. In the case of `COc1cccc(/C=N/NC(=S)Nc2cccc(C(=O)O)c2)c1O`, the Potency is reported as “inactive”. `CCCCN(C)CC(O)Cn1cc(/C=C/C(=O)c2ccc(OC)c(OC)c2)c2ccccc21` (centres undefined) was tested, and the Potency was “inactive”. With `O=c1c2ccccc2nc(/C=C/c2cc(Br)ccc2O)n1CCCO` the Potency was “inactive”. With `CC(C)N1CCc2c(sc(NC(=O)c3cc4cc([N+](=O)[O-])ccc4s3)c2C(N)=O)C1` the Potency was 29.9 µM (active). In the case of `Cc1ccc(CSc2nc(-c3ccccc3C)nc3c2Cc2c(CO)cnc(C)c2O3)cc1`, the Potency is reported as 28.2 µM (active). In the case of `CCOc1ccccc1-n1c(N)c(C(=O)OC)c2nc3ccccc3nc21`, the Potency is reported as “inactive”. In the case of `COc1ccccc1-c1sc2ccccc2c1C#Cc1ccc(N(C)C)cc1`, the Potency is reported as “inactive”. For `C=CC[C@H](CC(=O)N[C@H](CO)Cc1ccccc1)C(=O)N[C@@H](COC(=O)[C@@H](CC=C)CC(=O)OC(C)(C)C)Cc1c[nH]c2ccccc12`, the Potency was 25.1 µM (active). In the case of `Cc1cc(C(=O)COC(=O)[C@H](C)NC(=O)c2ccco2)c(C)n1Cc1ccco1`, the Potency is reported as “inactive”. With `CCOc1ccc(NC(S)=Nc2cccnc2)cc1` the Potency was “inactive”. In the case of `Cc1ccc2[nH]c(CSc3nc(C)ccc3C#N)nc2c1`, the Potency is reported as “inactive”. For `COc1cc2c(C#CCCCO)c(-c3ccc(C#N)cc3)oc(=O)c2cc1OC`, the Potency was “inactive”. With `CN(C)CCCN1c2ccc3ccccc3c2Sc2cccc(Cl)c21` the Potency was 37.7 µM (active). In the case of `Cc1cccc(OCCn2c(NC(=O)c3ccco3)nc3ccccc32)c1`, the Potency is reported as 39.8 µM (active). `COc1cc(/C=C2\C(=N)N3N=C(S(C)(=O)=O)SC3=NC2=O)ccc1OCCOc1ccccc1C` was tested, and the Potency was “inactive”. In the case of `Clc1cccc(Cc2c(-c3ccco3)nc3ccc(Br)cn23)c1`, the Potency is reported as 31.6 µM (active). For `N#CCc1nc(C(c2ccccc2)c2ccccc2)no1`, the Potency was “inactive”. With `CCCCn1c(N)c(N(CCOC)C(=O)CN2c3ccccc3CC2C)c(=O)[nH]c1=O` (centres undefined) the Potency was “inactive”. For `COc1ccc(/C=C/C(=O)N(C)c2ccccc2C(=O)O)cc1`, the Potency was “inactive”. With `Cc1ccc2c(CNCc3ccc(C)o3)c(C(=O)O)n(Cc3ccc(F)cc3)c2c1` the Potency was 35.5 µM (active). `CCOC(=O)N1CCN(C(=O)c2cn(CC)c3ccc(S(=O)(=O)N4CCCCC4)cc3c2=O)CC1` was tested, and the Potency was “inactive”. In the case of `O=C(Nc1ccc[n+](-c2nc3ccccc3nc2[N-]S(=O)(=O)c2ccccc2)c1)c1ccc(Cl)cc1`, the Potency is reported as 11.2 µM (active). With `Cc1ccc(C2=CC(c3c(F)cccc3Cl)n3ncnc3N2)cc1C` (centres undefined) the Potency was “inactive”. For `COCCCn1c(C(=O)N2CC(C)OC(C)C2)cc2c(=O)n3ccccc3nc21` (centres undefined), the Potency was “inactive”. With `COCC(=O)Nc1nc2n(n1)C(c1ccccc1)CC(c1ccc(OC)cc1)N2` (centres undefined) the Potency was “inactive”. With `N=c1oc2cc(O)ccc2cc1C(=O)Nc1ccc(F)cc1` the Potency was “inactive”. In the case of `NCC12CC3CC(C1)CC(c1ccc(Br)cc1)(C3)C2`, the Potency is reported as 25.1 µM (active). In the case of `COC(=O)c1cn(C(=O)c2cc(C)cc(C)c2)c2ccccc12`, the Potency is reported as “inactive”. For `CCC(C)Sc1ccc(-c2nc3cnccn3c2NC2CCCCC2)cc1` (centres undefined), the Potency was “inactive”. `Cc1ccc(C(=O)OCn2ncc(Cl)c(Cl)c2=O)cc1` was tested, and the Potency was 20 µM (active). With `O=C1C2CC(O)CN2C(=S)N1Cc1ccccc1` (centres undefined) the Potency was “inactive”. `Cc1ccc2nc(N3CCN(C(=O)CCC(=O)O)CC3)nc(-c3ccccc3)c2c1` was tested, and the Potency was “inactive”. In the case of `COc1ccc(-c2c(C)c3ccc(O)c(CN4CCCCC4)c3oc2=O)cc1OC`, the Potency is reported as “inactive”. In the case of `C=C1C(=O)c2sccc2C(c2ccc(OC)c(OC)c2)C1COC(C)=O` (centres undefined), the Potency is reported as 5.97 µM (active). With `CCn1c(=N)c(C(=O)NCc2ccccc2)cc2c(=O)n3cc(C)ccc3nc21` the Potency was “inactive”. For `CCOC(=O)Cc1csc(NC(=O)CN2CCN(c3ccccc3)CC2)n1`, the Potency was “inactive”. In the case of `Nc1c(S(=O)(=O)c2cccs2)c2nc3ccccc3nc2n1/N=C/c1cccc(O)c1`, the Potency is reported as 39.8 µM (active). With `O=C1c2ccccc2-c2ccc(C(=O)N3CCCCC3)cc21` the Potency was “inactive”. `Cn1sc2ccccc2c1=O` was tested, and the Potency was 28.2 µM (active). In the case of `O=c1c2cc(NC(=S)N3CCC(N4CCCCC4)CC3)ccc2nc2n1CCCCC2`, the Potency is reported as “inactive”. For `CCC(C)(C)n1nnnc1C(c1ccc(F)cc1)N1CCC(C(N)=O)CC1` (centres undefined), the Potency was “inactive”. With `COc1ccc(OC)c(S(=O)(=O)N2CCN(c3ccccc3)CC2)c1` the Potency was “inactive”. `O=[N+]([O-])c1cccc(NC(=S)N2CCOCC2)c1` was tested, and the Potency was “inactive”. For `COc1cc(C(CCN2CCCC2)c2c(OC)cc(OC)c3c(-c4ccccc4)cc(=O)oc23)cc(OC)c1OC` (centres undefined), the Potency was 22.4 µM (active). In the case of `OCCC1CN(C2CCN(c3ccccc3F)CC2)CCN1Cc1ccccc1` (centres undefined), the Potency is reported as “inactive”. With `CN(C)/C=N/c1nc2ccccc2nc1N1CCCC1` the Potency was “inactive”.
